# Measured values as given in PubChem BioAssay (NCATS).
# Results filed as inconclusive are left out. Unmarked numbers belong to inactive results. Active and inactive are the calls of the source. The call rests on the fitted dose curve; in most records, active means well fitted cell-killing curve with a large enough effect; inconclusive means small, poorly fitted or top-dose-only effect; inactive means no such curve, though single readings can be large or run the other way. Non-standard residues stand in square brackets, D forms with d. Residues, ends and D or L forms follow the SMILES beside them. *: point of attachment. Nva = CCC[C@H](N)C(=O)O; Cbz = O=C(OCc1ccccc1)*
# Test: qHTS of pediatric cancer cell lines to identify multiple opportunities for drug repurposing: Primary screen for SJ-GBM2 cells (AID 1347091)
# Settings: SJ-GBM2 viability, CellTiter-Glo luminescence, 48 h; series mostly up to 46 µM; activity change, negative = cytotoxic: at the top concentration
# Description: Drug repurposing or repositioning has been offered as a strategy for drug development in oncology programs. This approach has special potential for childhood cancers and other rare or orphan diseases, where the expected return on new drug development has been a disincentive to pharmaceuticals.
# In this project we exploit the poly-pharmacology of drugs to discover new indications via phenotypic screening of a panel of 19 well-characterized cell lines derived from solid tumors seen in children and adolescents. The goal is to identify approved drugs with previously unrecognized anticancer properties that has the potential to reveal new mechanisms and biological processes involved in carcinogenesis or drug resistance. We employed a titration-based paradigm (quantitative high-throughput screening or qHTS), where all compounds were tested at multiple concentrations for their effect on cell viability. Concentration-response curves (CRCs) were derived directly from the primary screen, and both potency and efficacy values were used to identify compounds with robust bioactivity profiles. We screened the NIH Chemical Genomics Center (NCGC) Pharmaceutical Collection (NPC) and Mechanism Interrogation Plate (MIPE) small molecule collections of approved and investigational compounds against these cell lines; and measured metabolically active cells after 48 hours of compound treatment as a proxy for cell viability.
# Assay Submitter: Nathalia J. Martinez, National Center for Advancing Translational Sciences, National Institutes of Health, Rockville, MD, USA; email: natalia.martinez@nih.gov
# [1] Shen, M et al. Quantitative high-throughput phenotypic screening of pediatric cancer cell lines identifies multiple opportunities for drug repurposing. Oncotarget 2017 Dec 19;9(4):4758-4772. PMID 29435139.
# The cells were obtained from University of North Carolina (UNC), Pediatric Preclinical Testing Program (PPT), and Coriell Institute (CI).
# qHTS cell viability assay:
# Cells were assayed in growth media at a density of 500-1,000 cells/well. Five microliters of cells were dispensed into 1,536-well, white, solid-bottom, TC-treated plates (Greiner Bio One) using a multidrop dispenser and incubated at 37 degrees C, 5% CO2, under a humidified atmosphere for 5 hours. Twenty-three nanoliters of compounds and controls (neutral control DMSO or positive control bortezomib at final concentration of 2.3 µM) were subsequently transferred by Kalypsys pintool. For primary screens, the MIPE collection was tested at 11-point dilutions (final concentrations range from 0.78 nM to 46 µM) and the NPC collection at 8-point dilutions (final concentrations range from 0.59 nM to 46 µM). Compounds tested in follow-up screens were assayed at 11-point dilutions. Cells were incubated for 48 hours, followed by addition of 3 uL of CellTiter-Glo (Promega). After a 15 min incubation at room temperature, samples were analyzed for luminescence intensity using a ViewLux High-throughput CCD imager equipped with clear filters.
# Potency means the concentration at half of the fitted maximal effect.
SMILES,Potency,"activity change, negative = cytotoxic [%]"
C=CC(=O)Nc1cccc(Nc2nc(NC3CCC(N(C)C)CC3)nc3c2ncn3C(C)C)c1 (stereo not given),235 nM (active),
COc1cc(O)c2c(c1)C1OC1C[C@H](O)[C@H](O)C(=O)C=CC[C@H](C)OC2=O (stereo not given in full),8330 nM (active),
CCOC(=O)N1CCN([N+]([O-])=NOc2ccc([N+](=O)[O-])cc2[N+](=O)[O-])CC1,8330 nM (active),
CCCCC(=O)O[C@]1(C(=O)CO)[C@@H](C)C[C@H]2[C@@H]3CCC4=CC(=O)C=C[C@]4(C)[C@@]3(F)[C@@H](O)C[C@@]21C,,-8.25
CCn1c(=O)c2c(nc(C=Cc3ccc(OC)c(OC)c3)n2C)n(CC)c1=O,,56.6
CCOc1cc2ncc(C#N)c(Nc3ccc(OCc4ccccn4)c(Cl)c3)c2cc1NC(=O)C=CCN(C)C,1180 nM (active),
OC[C@H]1OC(O)C[C@@H](O)[C@H]1O (stereo not given in full),,24.2
CC(Cc1ccc(O)c(O)c1)(NN)C(=O)O (stereo not given),,3.21
COc1ccc(C[C@@H](C)[C@@H](C)Cc2ccc(OC)c(OC)c2)cc1OC,418 nM (active),
CC(C)(C)[N+]([O-])=Cc1ccc(S(=O)(=O)O)cc1S(=O)(=O)O,,22.5
Cc1cnn(C)c1C(=O)Nc1cc(Nc2ccc3c(C=Cc4ccccn4)n[nH]c3c2)ccc1F,18700 nM (active),
CC(=O)[C@]1(O)Cc2c(O)c3c(c(O)c2[C@@H](O[C@H]2C[C@H](N)[C@@H](O)[C@H](C)O2)C1)C(=O)c1ccccc1C3=O,83.3 nM (active),
COc1ccc([C@@H]2CNC(=O)C2)cc1OC1CCCC1,,20.1
O=c1c(O)c(-c2ccc(O)c(O)c2)oc2cc(O)ccc12,18700 nM (active),
COc1ccc(S(=O)(=O)Nc2cc(-c3c(O)ccc4ccccc34)c(O)c3ccccc23)cc1,18700 nM (active),
CCOC(=O)C1=C(C)NC(=S)NC1c1cccc(O)c1 (stereo not given),37.2 nM (active),
C=CCNc1c(O)cc2c(O)c1C[C@@H](C)C[C@H](OC)[C@@H](O)[C@@H](C)C=C(C)[C@H](OC(N)=O)[C@@H](OC)C=CC=C(C)C(=O)N2,526 nM (active),
CN(CC(=O)N(Cc1ccc(C2CCCCC2)cc1)c1ccc(C(=O)O)c(O)c1)S(=O)(=O)c1c(F)c(F)c(F)c(F)c1F,11800 nM (active),
CC(C)C[C@H](NC(=O)[C@@H](NC(=O)c1cccc(-c2ccccc2)n1)[C@@H](C)O)B(O)O,41.8 nM (active),
Oc1ccc(-c2ccc(-c3cc(Nc4cccc(CNC5CC5)c4)n[nH]3)cc2)c(O)c1,1480 nM (active),

SMILES,Potency,"activity change, negative = cytotoxic [%]"
COc1ccc(S(=O)(=O)Nc2cccnc2Nc2ccc(O)cc2)cc1,23.5 nM (active),
CC1=C(C(=O)Nc2cc3cn[nH]c3cc2F)C(c2ccc(Cl)cc2F)N=C(c2ccnc(Cl)c2)N1 (stereo not given),5900 nM (active),
Nc1cccc2c1C(=O)N(C1CCC(=O)NC1=O)C2=O (stereo not given),,14.4
C=CC(=O)Nc1ccc2ncnc(Nc3ccc(OCc4cccc(F)c4)c(Cl)c3)c2c1,29.6 nM (active),
COc1cccc2c1C(=O)c1c(O)c3c(c(O)c1C2=O)C[C@@](O)(C(C)=O)C[C@H]3O[C@H]1C[C@H](N)[C@H](O)[C@H](C)O1,66.2 nM (active),
O=C1NC(O)CCN1[C@@H]1O[C@H](CO)[C@H](O)[C@H]1O (stereo not given in full),,8.09
C[C@H](CCC(=O)O)[C@H]1CC[C@H]2[C@@H]3[C@H](O)C[C@@H]4C[C@H](O)CC[C@]4(C)[C@@H]3CC[C@]12C,,16.1
CN1CCc2c(c3ccccc3n2Cc2ccc(C(=O)NO)cc2)C1,23500 nM (active),
CCC[C@@H](C=O)NC(=O)[C@H](CC(C)C)NC(=O)[C@H](CC(C)C)NC(=O)OCc1ccccc1 (Cbz-Leu-Leu-[Nva]-aldehyde),296 nM (active),
COc1cccc2c1C(=O)c1c(O)c3c(c(O)c1C2=O)C[C@@](O)(C(=O)CO)C[C@@H]3O[C@H]1C[C@H](N)[C@@H](O)[C@H](C)O1,264 nM (active),
CC(C)NC[C@@H](C(=O)N1CCN(c2ncnc3c2[C@H](C)C[C@H]3O)CC1)c1ccc(Cl)cc1,3320 nM (active),
OCC(O)C(O)C(O)CO (stereo not given),,-8.97
NC(=O)N1CCC(CC(=O)N2CCC([C@H]3c4ncc(Br)cc4CCc4cc(Cl)cc(Br)c43)CC2)CC1,16600 nM (active),
O=C1NCCc2[nH]c(-c3ccncc3)cc21,2350 nM (active),
CC(C=CC(=O)NO)=C[C@@H](C)C(=O)c1ccc(N(C)C)cc1,1870 nM (active),
Cc1ncc(-c2ccnc(Nc3ccc(S(C)(=O)=O)cc3)n2)n1C(C)C,1320 nM (active),
C=C1C[C@@]2(O)O[C@@]3(C[C@H]2C(C)C)[C@H](C)CC[C@H]13,,17
O=[N+]([O-])c1cn2c(n1)OC[C@@H](OCc1ccc(OC(F)(F)F)cc1)C2,,48.8
C[C@](Cc1c[nH]c2ccccc12)(NC(=O)OC1C2CC3CC(C2)CC1C3)C(=O)NC[C@H](NC(=O)CCC(=O)O)c1ccccc1 (stereo not given in full),,13.5
CCNC(=O)c1cc2c(-c3cc(OCCN4CCCC4)c(Cl)cc3Cl)nc(N)nc2s1,2090 nM (active),
